Experiments:
Assay in all cases: PBM binding z-score (relative to random genomic background probes); higher = stronger binding; sequences stand for … in GC…GCGATTGACAGCGTAGAATGAAGG
[1] = tested on: FXR:RXRa (NR concentration 270 nM, RXRa partner concentration 90 nM)
Outline: (§1)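 Custom Agilent 4×180K protein-binding microarrays carried double-stranded probes, each with a 34-nt variable region. These regions held direct-repeat seeds, single-nucleotide variants, half-site ablations and random human genomic background sequences. Ligand-free nuclear receptor dimers were incubated on the arrays for 1 h, antibodies against each partner (one per run) detected binding, and scanned fluorescence was regression-normalized. Binding z-scores take the random background probes as reference.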

[2] = tested on: LXRa:RXRa (NR concentration 270 nM, RXRa partner concentration 90 nM)
Outline: as §1

[3] = tested on: LXRa homodimer (NR concentration 270 nM)
Outline: as §1

[4] = tested on: LXRb:RXRa (NR concentration 270 nM, RXRa partner concentration 90 nM)
Outline: as §1

[5] = tested on: LXRb homodimer (NR concentration 270 nM)
Outline: as §1

[6] = tested on: PPARa:RXRa (NR concentration 270 nM, RXRa partner concentration 90 nM)
Outline: as §1

[7] = tested on: PPARg:RXRa (NR concentration 180 nM, RXRa partner concentration 90 nM)
Outline: as §1

[8] = tested on: PPARg:RXRa 270nM:90nM, anti-RXR (NR concentration 270 nM, RXRa partner concentration 90 nM)
Outline: as §1

[9] = tested on: PPARg:RXRa 30nM:10nM, anti-RXR (NR concentration 30 nM, RXRa partner concentration 10 nM)
Outline: as §1

[10] = tested on: PPARg:RXRa 90nM:30nM, anti-RXR (NR concentration 90 nM, RXRa partner concentration 30 nM)
Outline: as §1

GGAACGAGGCCAAGTTGATAGCAGAGTTTGATGG
PBM binding z-score [1]: -0.211
PBM binding z-score [2]: -0.562
PBM binding z-score [3]: -0.768
PBM binding z-score [4]: -0.914
PBM binding z-score [5]: -0.878
PBM binding z-score [6]: 0.0938
PBM binding z-score [7]: 0.353
PBM binding z-score [8]: 0.159
PBM binding z-score [9]: -0.422
PBM binding z-score [10]: -0.286

TCTAGTTGGTCAAAGGTAACACACTCGAAATGCG
PBM binding z-score [1]: 1.27
PBM binding z-score [2]: 1.4
PBM binding z-score [3]: 0.707
PBM binding z-score [4]: 1.5
PBM binding z-score [5]: 0.561
PBM binding z-score [6]: 4
PBM binding z-score [7]: 8.12
PBM binding z-score [8]: 7.77
PBM binding z-score [9]: 6.85
PBM binding z-score [10]: 8.85

CTCGATAGGTCGGTTGAGGTGAGTATACGGATAA
PBM binding z-score [1]: 0.692
PBM binding z-score [2]: 0.287
PBM binding z-score [3]: -0.389
PBM binding z-score [4]: 0.0394
PBM binding z-score [5]: -0.451
PBM binding z-score [6]: 0.659
PBM binding z-score [7]: -0.0443
PBM binding z-score [8]: -0.187
PBM binding z-score [9]: -0.208
PBM binding z-score [10]: -0.177

TCATATAGGTAAATGCTAGCTGAAAGTCCGATCT
PBM binding z-score [1]: 0.654
PBM binding z-score [2]: 0.665
PBM binding z-score [3]: -0.000947
PBM binding z-score [4]: 0.713
PBM binding z-score [5]: -0.112
PBM binding z-score [6]: 1.04
PBM binding z-score [7]: 0.413
PBM binding z-score [8]: 1.96
PBM binding z-score [9]: 3.71
PBM binding z-score [10]: 2.81

TAGCCTTGGTCATTCAGGGGCCAGTATAGAAAGC
PBM binding z-score [1]: -0.269
PBM binding z-score [2]: -0.328
PBM binding z-score [3]: -0.573
PBM binding z-score [4]: 0.134
PBM binding z-score [5]: -0.26
PBM binding z-score [6]: 0.0582
PBM binding z-score [7]: -0.0299
PBM binding z-score [8]: -0.0721
PBM binding z-score [9]: -0.509
PBM binding z-score [10]: -0.279

ACTTACGGTTCAACGAGGTTATAGCACGCGTATA
PBM binding z-score [1]: 2.96
PBM binding z-score [2]: 3.15
PBM binding z-score [3]: 1.07
PBM binding z-score [4]: 2.64
PBM binding z-score [5]: 0.606
PBM binding z-score [6]: 3.49
PBM binding z-score [7]: 1.09
PBM binding z-score [8]: 1.32
PBM binding z-score [9]: 0.521
PBM binding z-score [10]: 1.03

ACTCGGAGGACAAAGGTCCGAGCTACGCCAGTGA
PBM binding z-score [1]: -0.0908
PBM binding z-score [2]: 0.0119
PBM binding z-score [3]: -0.328
PBM binding z-score [4]: -0.654
PBM binding z-score [5]: -0.577
PBM binding z-score [6]: 0.672
PBM binding z-score [7]: 1.66
PBM binding z-score [8]: 2.29
PBM binding z-score [9]: 0.616
PBM binding z-score [10]: 2.38

CGGAGTAGGTTATGGGGCATTCAGGCAACGGTGA
PBM binding z-score [1]: 0.339
PBM binding z-score [2]: 0.3
PBM binding z-score [3]: 0.0885
PBM binding z-score [4]: 0.718
PBM binding z-score [5]: -0.187
PBM binding z-score [6]: 2.92
PBM binding z-score [7]: 4.95
PBM binding z-score [8]: 5.93
PBM binding z-score [9]: 5.09
PBM binding z-score [10]: 6.03

TGAATGAGGTTATAACATCAGGGAACGTTGCAAA
PBM binding z-score [1]: 1.52
PBM binding z-score [2]: 1.46
PBM binding z-score [3]: -0.281
PBM binding z-score [4]: 1.2
PBM binding z-score [5]: -0.639
PBM binding z-score [6]: 2.52
PBM binding z-score [7]: 1.12
PBM binding z-score [8]: 1.54
PBM binding z-score [9]: 0.946
PBM binding z-score [10]: 1.41

ATAGGTAGGTTACATCCGGGTCATTCAGGCTATG
PBM binding z-score [1]: 2.31
PBM binding z-score [2]: 4.03
PBM binding z-score [3]: 1.3
PBM binding z-score [4]: 2.53
PBM binding z-score [5]: 0.566
PBM binding z-score [6]: 3.17
PBM binding z-score [7]: 2.36
PBM binding z-score [8]: 2.74
PBM binding z-score [9]: 0.814
PBM binding z-score [10]: 1.92

GCAGACAGGTGAATCGCAGGTAACTCAGGGTGGC
PBM binding z-score [1]: -0.281
PBM binding z-score [2]: -0.0182
PBM binding z-score [3]: -0.726
PBM binding z-score [4]: -0.203
PBM binding z-score [5]: -1.12
PBM binding z-score [6]: 0.748
PBM binding z-score [7]: 0.386
PBM binding z-score [8]: -0.0895
PBM binding z-score [9]: -0.47
PBM binding z-score [10]: -0.296

CCTAATGGGCCATCAGGTCATTGATATCAACGTT
PBM binding z-score [1]: 1.58
PBM binding z-score [2]: 1.34
PBM binding z-score [3]: 1.1
PBM binding z-score [4]: 1.48
PBM binding z-score [5]: 0.197
PBM binding z-score [6]: 2.33
PBM binding z-score [7]: 1.5
PBM binding z-score [8]: 2.54
PBM binding z-score [9]: 0.609
PBM binding z-score [10]: 1.98

CGAACTAGGTCAAGGACTGTGAATCTCCGCACGC
PBM binding z-score [1]: 3.02
PBM binding z-score [2]: 2.02
PBM binding z-score [3]: -0.179
PBM binding z-score [4]: 1.36
PBM binding z-score [5]: -0.152
PBM binding z-score [6]: 4.37
PBM binding z-score [7]: 7.06
PBM binding z-score [8]: 6.47
PBM binding z-score [9]: 4.05
PBM binding z-score [10]: 5.99

CCTTACGGGTCACTCCAGGTTATACCATCGGAGT
PBM binding z-score [1]: 4.89
PBM binding z-score [2]: 7.62
PBM binding z-score [3]: 2.1
PBM binding z-score [4]: 5.35
PBM binding z-score [5]: 0.431
PBM binding z-score [6]: 4.44
PBM binding z-score [7]: 3.61
PBM binding z-score [8]: 3.66
PBM binding z-score [9]: 1.11
PBM binding z-score [10]: 2.42

TCGCCTAGGTCATGCGGGCCAGTATAGTGTCGGC
PBM binding z-score [1]: 4.09
PBM binding z-score [2]: 2.65
PBM binding z-score [3]: 0.228
PBM binding z-score [4]: 1.72
PBM binding z-score [5]: -0.926
PBM binding z-score [6]: 3.47
PBM binding z-score [7]: 1.56
PBM binding z-score [8]: 2.12
PBM binding z-score [9]: 1.32
PBM binding z-score [10]: 1.71

CGTCGAAGGTCAAGGTCAGTGAAAGAGACTCGAA
PBM binding z-score [1]: 7.03
PBM binding z-score [2]: 5.5
PBM binding z-score [3]: 0.585
PBM binding z-score [4]: 4.59
PBM binding z-score [5]: 0.681
PBM binding z-score [6]: 6.39
PBM binding z-score [7]: 6.6
PBM binding z-score [8]: 6.24
PBM binding z-score [9]: 2.48
PBM binding z-score [10]: 5.24

GCTAGCAGGCCATTCGGGTCACTCAATGACGGGC
PBM binding z-score [1]: 1.03
PBM binding z-score [2]: 0.603
PBM binding z-score [3]: -0.377
PBM binding z-score [4]: 0.577
PBM binding z-score [5]: -1.07
PBM binding z-score [6]: 1.9
PBM binding z-score [7]: 0.695
PBM binding z-score [8]: 0.555
PBM binding z-score [9]: -0.392
PBM binding z-score [10]: 0.105

ACTAGCAGGGCAAGGGTCACTCAAGATTAGTCCG
PBM binding z-score [1]: 2.88
PBM binding z-score [2]: 2.84
PBM binding z-score [3]: 0.175
PBM binding z-score [4]: 2.76
PBM binding z-score [5]: -0.693
PBM binding z-score [6]: 4.79
PBM binding z-score [7]: 8.91
PBM binding z-score [8]: 7.48
PBM binding z-score [9]: 7.19
PBM binding z-score [10]: 7.64

TCATATAGGTAAACAAGTGAAAGTCCGTAAGTTA
PBM binding z-score [1]: 1.87
PBM binding z-score [2]: 1.33
PBM binding z-score [3]: 0.256
PBM binding z-score [4]: 1.17
PBM binding z-score [5]: 0.297
PBM binding z-score [6]: 1.58
PBM binding z-score [7]: 1.4
PBM binding z-score [8]: 2.55
PBM binding z-score [9]: 4.08
PBM binding z-score [10]: 2.98

CCTTACGGGTCACGAGGTAATAGCACGACGAGCG
PBM binding z-score [1]: 6.82
PBM binding z-score [2]: 4.16
PBM binding z-score [3]: -0.00739
PBM binding z-score [4]: 3.79
PBM binding z-score [5]: 0.00142
PBM binding z-score [6]: 5.93
PBM binding z-score [7]: 7.12
PBM binding z-score [8]: 6.63
PBM binding z-score [9]: 3.83
PBM binding z-score [10]: 5.54

CCTACTGGCCCATCAGGTCATTGATATCAACGTT
PBM binding z-score [1]: 1.56
PBM binding z-score [2]: 1.2
PBM binding z-score [3]: 1.15
PBM binding z-score [4]: 1.63
PBM binding z-score [5]: 0.0775
PBM binding z-score [6]: 1.62
PBM binding z-score [7]: 0.503
PBM binding z-score [8]: 1.07
PBM binding z-score [9]: 0.112
PBM binding z-score [10]: 0.701

ACAGACAGGTGATGAAGGTAAATCAGGCTATCAT
PBM binding z-score [1]: -0.0911
PBM binding z-score [2]: -0.136
PBM binding z-score [3]: -0.0858
PBM binding z-score [4]: 0.169
PBM binding z-score [5]: -0.557
PBM binding z-score [6]: 0.252
PBM binding z-score [7]: 0.707
PBM binding z-score [8]: 0.0594
PBM binding z-score [9]: -0.0828
PBM binding z-score [10]: -0.0561

GTACCAAGGTGAATAGGTCGTTGTTGAGTAGGCG
PBM binding z-score [1]: 0.827
PBM binding z-score [2]: 0.686
PBM binding z-score [3]: -0.152
PBM binding z-score [4]: 0.303
PBM binding z-score [5]: -0.821
PBM binding z-score [6]: 2.07
PBM binding z-score [7]: 1.18
PBM binding z-score [8]: 1.21
PBM binding z-score [9]: 0.0125
PBM binding z-score [10]: 0.678

CAGCCTAGGTCAGGCCCAGTATAGGAGGAACGTT
PBM binding z-score [1]: 1.06
PBM binding z-score [2]: 0.524
PBM binding z-score [3]: -0.444
PBM binding z-score [4]: 0.0997
PBM binding z-score [5]: -0.815
PBM binding z-score [6]: 1.45
PBM binding z-score [7]: 0.633
PBM binding z-score [8]: 0.673
PBM binding z-score [9]: -0.32
PBM binding z-score [10]: 0.386

CCTGCTAGGTCAATGATCAGCTAAAGCAGCTCGC
PBM binding z-score [1]: 2.71
PBM binding z-score [2]: 1.96
PBM binding z-score [3]: -0.345
PBM binding z-score [4]: 1.3
PBM binding z-score [5]: -0.139
PBM binding z-score [6]: 2.62
PBM binding z-score [7]: 1.98
PBM binding z-score [8]: 2.46
PBM binding z-score [9]: 0.000172
PBM binding z-score [10]: 1.24
